Measurements reported in publication PMC4081100, “A DNA-binding-site landscape and regulatory network analysis for NAC transcription factors in Arabidopsis thaliana”.

Assays:
Assay in all cases: universal protein binding microarray (PBM); transcription factors of Arabidopsis thaliana; high values mean tight binding
Settings in all cases: protein: recombinant; tags: GST; chain copies: 2; dsDNA, one strand shown
GST-ANAC092(1-176) = target: T1, GST-ANAC092(1-176) (Arabidopsis thaliana, UniProt Q9FKA0 1-176)
T1 sequence: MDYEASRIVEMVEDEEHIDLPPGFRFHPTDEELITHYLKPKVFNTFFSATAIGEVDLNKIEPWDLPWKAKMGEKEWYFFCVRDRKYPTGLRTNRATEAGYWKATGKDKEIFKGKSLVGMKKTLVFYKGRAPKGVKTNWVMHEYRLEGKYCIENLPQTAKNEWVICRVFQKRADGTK
How it was run: (§1)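 Binding is expressed as the normalised enrichment score (E-score). Proteins carrying a GST tag, whether NAC-domain, full-length or DNA-binding-domain forms, were induced in cells, and zinc acetate was added for zinc-finger proteins. After purification on glutathione–Sepharose 4B and quantification by A280 or anti-GST western blot, each was applied in duplicate at 200 to 500 nM final to custom all-10-mer Agilent 4 × 180K arrays made double-stranded by primer extension. Gapped and ungapped 8-mers were scored.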

GST-NTL6(1-168) = GST-NTL6(1-168) (Arabidopsis thaliana, UniProt Q9SCK6 1-168)
How it was run: as §1

GST-ANAC019 NAC domain = target: T2, GST-ANAC019 NAC domain (Arabidopsis thaliana, UniProt Q9C932 14-162)
T2 sequence: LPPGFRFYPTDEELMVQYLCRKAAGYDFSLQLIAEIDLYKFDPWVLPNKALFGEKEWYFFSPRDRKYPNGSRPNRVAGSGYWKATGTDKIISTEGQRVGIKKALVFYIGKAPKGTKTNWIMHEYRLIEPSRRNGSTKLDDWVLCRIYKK
How it was run: as §1

GST-ANAC055(1-171) = target: T3, GST-ANAC055(1-171) (Arabidopsis thaliana, UniProt Q9LDY8 1-171)
T3 sequence: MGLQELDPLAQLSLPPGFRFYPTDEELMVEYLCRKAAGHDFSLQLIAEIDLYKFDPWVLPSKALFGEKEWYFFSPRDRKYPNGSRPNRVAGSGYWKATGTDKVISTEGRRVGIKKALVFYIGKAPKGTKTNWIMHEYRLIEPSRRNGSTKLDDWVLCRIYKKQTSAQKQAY
How it was run: as §1

GST-ATAF1 NAC domain = target: T4, GST-ATAF1 NAC domain (Arabidopsis thaliana, UniProt Q39013 7-158)
T4 sequence: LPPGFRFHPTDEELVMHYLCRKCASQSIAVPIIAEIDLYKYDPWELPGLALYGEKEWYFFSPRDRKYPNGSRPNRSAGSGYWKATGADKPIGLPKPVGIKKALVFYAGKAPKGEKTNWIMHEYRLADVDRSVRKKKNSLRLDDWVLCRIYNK
How it was run: as §1

[1] = target: T5, GST-ANAC092(1-285) full length (Arabidopsis thaliana, UniProt Q9FKA0 1-285)
T5 sequence: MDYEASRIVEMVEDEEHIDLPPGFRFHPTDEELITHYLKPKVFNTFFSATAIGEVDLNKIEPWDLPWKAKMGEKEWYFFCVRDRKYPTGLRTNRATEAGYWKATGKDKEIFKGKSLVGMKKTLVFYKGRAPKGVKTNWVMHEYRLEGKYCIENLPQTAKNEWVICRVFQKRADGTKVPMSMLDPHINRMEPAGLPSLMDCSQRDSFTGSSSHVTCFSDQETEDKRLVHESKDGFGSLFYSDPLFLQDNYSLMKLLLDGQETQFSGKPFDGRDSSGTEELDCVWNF
How it was run: as §1

GST-NST2(1-184) = target: T6, GST-NST2(1-184) (Arabidopsis thaliana, UniProt Q9M274 1-184)
T6 sequence: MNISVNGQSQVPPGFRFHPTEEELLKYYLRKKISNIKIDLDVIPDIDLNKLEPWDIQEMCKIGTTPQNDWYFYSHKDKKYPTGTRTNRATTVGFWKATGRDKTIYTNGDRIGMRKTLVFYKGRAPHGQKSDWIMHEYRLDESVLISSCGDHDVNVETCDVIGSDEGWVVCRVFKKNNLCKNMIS
How it was run: as §1

GST-NTL8 NAC domain = target: T7, GST-NTL8 NAC domain (Arabidopsis thaliana, UniProt Q9XIN7 14-156)
T7 sequence: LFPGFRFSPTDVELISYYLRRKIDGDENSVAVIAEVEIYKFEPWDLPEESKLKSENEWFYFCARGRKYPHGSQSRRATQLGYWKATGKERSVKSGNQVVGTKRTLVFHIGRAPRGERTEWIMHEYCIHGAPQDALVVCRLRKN
How it was run: as §1

GST-SND1(1-203) = target: T8, GST-SND1(1-203) (Arabidopsis thaliana, UniProt Q9LPI7 1-203)
T8 sequence: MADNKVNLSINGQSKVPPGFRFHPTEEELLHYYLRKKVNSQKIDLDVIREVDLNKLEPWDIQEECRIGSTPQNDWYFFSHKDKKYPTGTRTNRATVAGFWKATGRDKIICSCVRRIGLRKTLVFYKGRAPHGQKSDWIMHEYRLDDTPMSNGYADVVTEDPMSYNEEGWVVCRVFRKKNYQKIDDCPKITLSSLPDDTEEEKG
How it was run: as §1

GST-VND3 NAC domain = target: T9, GST-VND3 NAC domain (Arabidopsis thaliana, UniProt Q9FH59 12-162)
T9 sequence: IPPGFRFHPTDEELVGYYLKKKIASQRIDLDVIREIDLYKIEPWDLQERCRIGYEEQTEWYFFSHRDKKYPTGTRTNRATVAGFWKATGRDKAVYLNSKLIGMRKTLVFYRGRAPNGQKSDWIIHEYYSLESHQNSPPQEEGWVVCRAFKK
How it was run: as §1

GST-VND7 NAC domain = target: T10, GST-VND7 NAC domain (Arabidopsis thaliana, UniProt Q9C8W9 9-158)
T10 sequence: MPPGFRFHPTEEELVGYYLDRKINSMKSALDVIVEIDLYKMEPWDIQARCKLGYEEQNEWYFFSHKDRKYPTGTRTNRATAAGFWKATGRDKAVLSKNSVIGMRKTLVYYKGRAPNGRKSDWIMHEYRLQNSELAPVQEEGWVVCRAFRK
How it was run: as §1

GST-NAP(1-166) = target: T11, GST-NAP(1-166) (Arabidopsis thaliana, UniProt O49255 1-166)
T11 sequence: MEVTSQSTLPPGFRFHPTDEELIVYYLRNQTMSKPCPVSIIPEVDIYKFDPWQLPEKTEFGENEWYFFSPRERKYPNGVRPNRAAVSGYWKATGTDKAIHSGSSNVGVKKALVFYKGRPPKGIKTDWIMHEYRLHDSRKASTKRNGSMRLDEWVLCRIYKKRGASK
How it was run: as §1

Sequence of GST-NTL6(1-168) (Q9SCK6 1-168): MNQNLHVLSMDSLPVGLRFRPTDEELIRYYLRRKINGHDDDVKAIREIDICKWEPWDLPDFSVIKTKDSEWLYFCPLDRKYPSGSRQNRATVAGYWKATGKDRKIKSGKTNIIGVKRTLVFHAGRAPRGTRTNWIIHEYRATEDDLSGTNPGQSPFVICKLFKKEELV

Sequence	binding signal (GST-ANAC092(1-176))	binding signal (GST-NTL6(1-168))	binding signal (GST-ANAC019 NAC domain)	binding signal (GST-ANAC055(1-171))	binding signal (GST-ATAF1 NAC domain)	binding signal [1]	binding signal (GST-NST2(1-184))	binding signal (GST-NTL8 NAC domain)	binding signal (GST-SND1(1-203))	binding signal (GST-VND3 NAC domain)	binding signal (GST-VND7 NAC domain)	binding signal (GST-NAP(1-166))
CAAGCAAG	0.369 E-score	0.235 E-score	0.163 E-score	0.0997 E-score	0.0612 E-score	0.419 E-score	0.265 E-score	0.111 E-score	0.395 E-score	0.0934 E-score	0.14 E-score	
CTTGCTTA	0.251 E-score	0.416 E-score	0.0719 E-score		0.136 E-score	0.347 E-score	0.17 E-score	0.194 E-score	0.437 E-score	0.124 E-score	0.0501 E-score	
ATTGCTTC	0.259 E-score	0.348 E-score	0.108 E-score	0.0988 E-score		0.351 E-score	0.259 E-score	0.278 E-score	0.411 E-score	0.143 E-score	0.213 E-score	
ATACGCTA	0.451 E-score	0.0936 E-score		0.223 E-score	0.187 E-score	0.466 E-score	0.331 E-score		0.458 E-score	0.163 E-score	0.182 E-score	0.155 E-score
AGCGTAAG	0.191 E-score	0.0608 E-score		0.0588 E-score	0.0897 E-score	0.312 E-score	0.172 E-score	0.0559 E-score	0.4 E-score	0.131 E-score	0.141 E-score	
ATTACTTA	0.279 E-score	0.49 E-score		0.191 E-score	0.168 E-score	0.349 E-score	0.296 E-score	0.31 E-score	0.38 E-score	0.21 E-score	0.154 E-score	0.0737 E-score
AAGCAACA	0.387 E-score	0.333 E-score		0.134 E-score	0.0645 E-score	0.405 E-score	0.342 E-score	0.194 E-score	0.439 E-score	0.0696 E-score	0.146 E-score	
ATAGCGTA	0.437 E-score	0.0935 E-score		0.136 E-score	0.165 E-score	0.438 E-score	0.355 E-score		0.476 E-score	0.137 E-score	0.254 E-score	0.128 E-score
AAGCAAGC	0.344 E-score	0.167 E-score	0.0929 E-score			0.417 E-score	0.23 E-score	0.209 E-score	0.443 E-score	0.139 E-score	0.114 E-score	
TAAGAAAA	0.215 E-score	0.454 E-score		0.129 E-score	0.193 E-score	0.269 E-score	0.235 E-score	0.216 E-score	0.301 E-score	0.137 E-score	0.181 E-score	
ATTGCTTG	0.355 E-score	0.228 E-score	0.19 E-score	0.115 E-score		0.408 E-score	0.296 E-score	0.143 E-score	0.406 E-score	0.223 E-score	0.218 E-score	
CAAGCAAC	0.426 E-score	0.239 E-score	0.1 E-score	0.139 E-score		0.442 E-score	0.311 E-score	0.13 E-score	0.435 E-score	0.164 E-score	0.139 E-score	
GTGGAGTA	0.275 E-score	0.0723 E-score		0.0843 E-score	0.217 E-score	0.332 E-score	0.242 E-score		0.402 E-score	0.0649 E-score	0.15 E-score	0.0918 E-score
AAGCAAAC	0.331 E-score	0.359 E-score		0.194 E-score	0.137 E-score	0.355 E-score	0.31 E-score	0.336 E-score	0.401 E-score	0.181 E-score	0.206 E-score	0.119 E-score
AAGCAACC	0.425 E-score	0.329 E-score		0.0668 E-score	0.0659 E-score	0.453 E-score	0.349 E-score	0.301 E-score	0.479 E-score	0.114 E-score	0.136 E-score	
GTAGCGTA	0.427 E-score	0.111 E-score		0.205 E-score	0.288 E-score	0.47 E-score	0.381 E-score		0.489 E-score	0.239 E-score	0.267 E-score	0.27 E-score
TACGCCAA	0.413 E-score	0.0645 E-score	0.0981 E-score	0.172 E-score	0.309 E-score	0.439 E-score	0.251 E-score	0.0846 E-score	0.454 E-score	0.171 E-score	0.244 E-score	
TGAAGTAA	0.242 E-score	0.377 E-score		0.155 E-score	0.169 E-score	0.323 E-score	0.324 E-score	0.437 E-score	0.424 E-score	0.131 E-score	0.132 E-score	
ACGCTACA	0.27 E-score	0.051 E-score		0.0711 E-score	0.0647 E-score	0.404 E-score	0.249 E-score		0.402 E-score	0.101 E-score	0.0811 E-score	0.0555 E-score
ACCTTAAC	0.126 E-score	0.415 E-score		0.156 E-score	0.155 E-score	0.147 E-score	0.154 E-score	0.16 E-score	0.13 E-score	0.156 E-score	0.077 E-score	
GTAACTTA	0.271 E-score	0.375 E-score		0.185 E-score	0.233 E-score	0.357 E-score	0.306 E-score	0.229 E-score	0.43 E-score	0.195 E-score	0.141 E-score	0.133 E-score
CTAAGCAA	0.201 E-score	0.461 E-score	0.0628 E-score			0.314 E-score	0.272 E-score	0.254 E-score	0.473 E-score	0.134 E-score	0.184 E-score	
CGAAGTAA	0.199 E-score	0.448 E-score	0.128 E-score	0.143 E-score	0.23 E-score	0.279 E-score	0.223 E-score	0.416 E-score	0.303 E-score	0.138 E-score	0.19 E-score	
AGAAGCAA	0.381 E-score	0.361 E-score	0.0522 E-score	0.119 E-score	0.0783 E-score	0.42 E-score	0.284 E-score	0.218 E-score	0.382 E-score	0.109 E-score	0.234 E-score	
TGGAGTAA	0.319 E-score	0.105 E-score		0.128 E-score	0.11 E-score	0.342 E-score	0.317 E-score		0.454 E-score	0.0609 E-score	0.131 E-score	
GTTTCTTA	0.226 E-score	0.435 E-score	0.141 E-score	0.185 E-score	0.257 E-score	0.313 E-score	0.311 E-score	0.28 E-score	0.33 E-score	0.16 E-score	0.0761 E-score	
CTAAGTTA	0.294 E-score	0.393 E-score		0.13 E-score	0.173 E-score	0.279 E-score	0.282 E-score		0.413 E-score	0.21 E-score	0.0803 E-score	
TTAAGTAA	0.236 E-score	0.48 E-score	0.198 E-score	0.0996 E-score	0.168 E-score	0.3 E-score	0.258 E-score	0.34 E-score	0.403 E-score	0.17 E-score	0.135 E-score	
